Source: the OligoGym collection

molecular target: FCHSD2; test: pooled miR-30 sensor sort-seq; sequence = guide strand; details: shRNA
Also: reference of the scale not given here.

Sequence | sensor-assay potency score (higher = more potent)
TATCTTCAAACTCTTCGCCTTC | -0.452
TTTAAGCTTCTCACTGTCCTTG | 0.228
TTATCTTCAAACTCTTCGCCTT | -0.0794
TTCTGTTCTAGCTCTGCTCGGC | -0.12
TAGGAATAAACAACTTTGCAGG | -0.656
TGCTTTAGCAGGTCCAACCGGG | -0.504
TAGCTTTGGAATTACACTCAGA | -0.799
TTTAGCTAAATCTTTCACTGTC | 1.33
TAACTTTACACTTGCCTTCTGT | -0.129
TTTCTGATTCTAACTGTCGGCT | -0.5
TTTTCTTGCAAAAACAGCTGAA | -0.0894
TTCGGTATCTGCATTAAGCGAG | 0.0519

molecular target: FCRL4; test: as above; details: shRNA

Sequence | sensor-assay potency score (higher = more potent)
TTCTCTGTTGCATAGAACTGAA | -0.545
TATTTGAACTTGCTTGTGGGAT | -0.378
TTATCCTCTAGAAGTGTCCTGG | 0.145
TGTTATTTGAACTTGCTTGTGG | 0.392
TTGCATAGAACTGAAATCCATT | -0.778
TTATTTTGAAATTTGATCTAAA | -0.106
TACATCAACATACAACGACTGA | -0.697
TAGACAACTGAGACATCCTTAT | -0.682
TAGAACTGAAATCCATTGCAAG | -0.914
TAGAGCTGATCTTTCCAGCTGA | 0.365
TTATTTGAACTTGCTTGTGGGA | -0.64
TAGGCTGAGAGTCTGTAGCTTT | 0.173
